Source: PubChem BioAssay (National Center for Advancing Translational Sciences (NCATS))
Compounds with a hit are over-represented: about 12% of the library has one in this group of screens.
SARS PLP yeast: qHTS of Yeast-based Assay for SARS-CoV PLP; Potency, µM (top dose mostly 32.9 µM), without a hit: top-dose activity, positive = growth rescue, hits mostly activators; AID 485353, 2010; S. cerevisiae expressing SARS-CoV PLpro, growth rescue; hit rate 0.19% among 330,000; calls by dose curve; further: 0% is about no effect; nearly all actives have a fitted effect of over 55% in size
Sm TGR block: qHTS Assay for the Inhibitors of Schistosoma Mansoni Peroxiredoxins | purified TGR, DTNB reduction, TNB absorbance 405 nm | Schistosoma mansoni thioredoxin glutathione reductase (TGR), Q962Y6 | Potency, µM (doses to about 114 µM), for inactives: at the highest dose activity change, negative = inhibition, actives largely listed as inhibitors | hit rate 3% among 360,000; further: on the % scale 0 is the no-effect control and ±100 the full control effect; nearly all actives have a fitted effect of over 60% in size
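Kinetic colorimetric format: TGR-catalysed, NADPH-driven DTNB reduction monitored via TNB absorbance. Enzyme dispensed at 20 nM; compound exposure 15 min at room temperature before reaction start.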
Pf growth 48h: Primary qHTS for delayed death inhibitors of the malarial parasite plastid, 48 hour incubation. Potency, µM (series often up to 28.7 µM), without a hit: at the highest dose activity change, negative = inhibition, most hits filed as inhibitors. hit rate 5.9% among 310,000. AID 504832, 2011. P. falciparum luciferase growth in erythrocytes, 48 h; further: on the % scale 0 is the no-effect control and ±100 the full control effect
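A one-generation exposure of luciferase-tagged malaria parasites in RPMI 1640/Albumax erythrocyte culture, 37 C and 5% CO2. Inhibition is inferred from decreased luminescence after adding detection reagent.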
Pf growth 96h: Primary qHTS for delayed death inhibitors of the malarial parasite plastid, 96 hour incubation; P. falciparum luciferase reporter growth, 96 h; Potency, µM (titrated, usually from 28.7 µM), without a hit: top-dose activity change, negative = inhibition, hits mostly inhibitors; hit rate 6.9% among 320,000; AID 504834, 2011; further: on the % scale 0 is the no-effect control and ±100 the full control effect
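Two parasite generations (96 h, 37 C, 5% CO2) of compound exposure in infected erythrocytes (0.05% parasitemia, 2% hematocrit). Luciferase-reporter P. falciparum; decreased luminescence indicates inhibited growth, aimed at apicoplast-acting delayed death.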
* marks the source's active call; other numbers are inactive results. Unless noted, the call rests on the fitted dose curve; in most records, active means well fitted curve in the direction sought with a large enough effect; inconclusive means small, poorly fitted or top-dose-only effect, or another doubt; inactive means no such curve, though single readings can be large; an effect the other way counts as inactive or inconclusive. Potency means the concentration at half of the fitted maximal effect.

`COCCn1nnnc1CN(CCc1ccccc1)Cc1cc2ccc(C)cc2[nH]c1=O` gave SARS PLP yeast 7%, Sm TGR block -14%, Pf growth 48h inconclusive and Pf growth 96h 10µM*.
`Cc1ccc(C(=O)NC(=S)NNC(=O)c2ccc([N+](=O)[O-])cc2)cc1` gave SARS PLP yeast -7%, Sm TGR block 1%, Pf growth 48h -10% and Pf growth 96h inconclusive.
Screening Cc1ccc(-n2nnnc2SCC(=O)N2CCN(C(=O)c3ccco3)CC2)c(C)c1 returned SARS PLP yeast inconclusive, Sm TGR block -28%, Pf growth 48h -19% and Pf growth 96h 6.6µM*.
For CN(CC(=O)NC1CC1)S(=O)(=O)c1cc(Cl)ccc1Cl the results were SARS PLP yeast 0%, Sm TGR block 0%, Pf growth 48h 4.1µM* and Pf growth 96h 5.2µM*.
`COc1cccc(NC(=O)CCN2C(=O)c3ccccc3Sc3ncccc32)c1` gave SARS PLP yeast -5%, Sm TGR block inconclusive, Pf growth 48h -16% and Pf growth 96h 2.9µM*.
For CCOC(=O)C1CCCN(c2c(NCCN3CCCCC3C)c(=O)c2=O)C1 (centres undefined) the results were SARS PLP yeast 2%, Sm TGR block 0%, Pf growth 48h -4% and Pf growth 96h 4.7µM*.
`Cc1cc(C)c(NC(=O)Cn2nc3c(cc2=O)CCCC3)c(C)c1` gave Sm TGR block -6%.
For N#C/C(C(=O)Nc1ccc(Cl)cc1)=C(/S)Nc1ccccc1 the results were SARS PLP yeast -13%, Sm TGR block -18%, Pf growth 48h -13% and Pf growth 96h inconclusive.
For COc1ccc(Cn2c(C)ccc2C)cc1 the results were SARS PLP yeast 2%, Sm TGR block 32µM* and Pf growth 96h 89%.
Screening CCOc1ccccc1NC(=S)N(CCCN1CCOCC1)Cc1cn(C)c2ccccc12 returned SARS PLP yeast 3%, Sm TGR block -4%, Pf growth 48h 12µM* and Pf growth 96h inconclusive.
Screening Cc1ccc(C)c(N=Nc2ccc(O)c3ncccc23)c1 returned SARS PLP yeast inconclusive, Sm TGR block 19%, Pf growth 48h 2.1µM* and Pf growth 96h inconclusive.
Screening CCCN(CC(=O)Nc1ccccc1C)C(=O)c1nn(CC)c(=O)c2ccccc12 returned SARS PLP yeast -2%, Sm TGR block -3%, Pf growth 48h inconclusive and Pf growth 96h inconclusive.
For Cn1cc(C(=O)N2CCCC(Nc3ccc(F)cc3)C2)c2ccccc21 (centres undefined) the results were SARS PLP yeast -5%, Sm TGR block -31%, Pf growth 48h -4% and Pf growth 96h -8%.
For CC(C(=O)Nc1ccccc1Br)c1ccc([N+](=O)[O-])cc1 (centres undefined) the results were SARS PLP yeast inconclusive, Sm TGR block 1%, Pf growth 48h 13µM* and Pf growth 96h 4.1µM*.
Screening CCN1C[C@@H]2[C@@H]3C(=O)N(C)C(=O)[C@@H]3[C@](C)(C(=O)OC)N2C1=NC returned SARS PLP yeast 19%.
For CCN(CC)S(=O)(=O)c1ccc(N2CCOCC2)c(NC(=O)CNCCc2ccccc2)c1 the results were SARS PLP yeast 0%, Sm TGR block 10%, Pf growth 48h inconclusive and Pf growth 96h inconclusive.
For Cc1cccn2c(=O)c3cc(C(=O)NCC4CCCO4)c(=N)n(C4CCCCC4)c3nc12 (centres undefined) the results were SARS PLP yeast 0%, Sm TGR block 0%, Pf growth 48h inconclusive and Pf growth 96h 1.3µM*.
For O=C(c1cc(Br)ccc1Cl)N1CCN(c2ncccn2)CC1 the results were SARS PLP yeast 0%, Sm TGR block -9%, Pf growth 48h 1% and Pf growth 96h 3%.
For COc1ccccc1/C=C(/NC(=O)c1ccc(Cl)cc1Cl)C(=O)O the results were SARS PLP yeast -1%, Pf growth 48h 20% and Pf growth 96h 8.3µM*.
Screening Cc1cc2c(cc1C)CSC(c1ccc3ccccc3c1O)SC2 returned SARS PLP yeast 4%, Sm TGR block -21%, Pf growth 48h 9.3µM* and Pf growth 96h inconclusive.
`COc1ccc(-c2nc(CS(=O)(=O)CC(=O)NCCCN3CCOCC3)c(C)o2)cc1` gave SARS PLP yeast 2%, Sm TGR block -31%, Pf growth 48h -28% and Pf growth 96h 14%.
For Cc1ccc(C(=O)NC2(C(F)(F)F)N=C(c3ccccc3)N(C3CCCCC3)C2=O)cc1 (centres undefined) the results were Sm TGR block -1%.
Cc1ccc2nc(-c3cccc(N)c3)[nH]c2c1 was read as SARS PLP yeast -41%, Sm TGR block -3%, Pf growth 48h 169% and Pf growth 96h -11%.
Screening CCN(c1ccc(C)cc1C)S(=O)(=O)c1nnc(NC(=O)C(C)C)s1 returned SARS PLP yeast -1%, Sm TGR block 6%, Pf growth 48h 13µM* and Pf growth 96h -6%.
Screening CC12CCC(c3nnc(SCC(=O)Nc4cccc5ccccc45)nc31)C2(C)C (centres undefined) returned SARS PLP yeast 2%, Sm TGR block -13%, Pf growth 48h -7% and Pf growth 96h inconclusive.
For Cc1ccc(C2C3=C(CC(C)(C)CC3=O)N=C3c4ccccc4C(=O)C32)cc1 (centres undefined) the results were SARS PLP yeast -15%, Sm TGR block -7%, Pf growth 48h 8.3µM* and Pf growth 96h 17%.
Screening CC(C)CC1Nc2ncnc(N3CCOCC3)c2N(Cc2ccccc2)C1=O (centres undefined) returned SARS PLP yeast -20%.
Cc1cc(C)n2nc(C(=O)N3CCOCC3)nc2n1 was read as SARS PLP yeast 2%, Sm TGR block 0%, Pf growth 48h 54% and Pf growth 96h inconclusive.
`COc1ccc(-c2cn3c(n2)sc2cc(C(=O)NCCc4ccc(OC)cc4OC)ccc23)cc1` gave Sm TGR block -5%.
